# Measured values reported in PubChem BioAssay AID777 (Sanford-Burnham Center for Chemical Genomics, 2007).
# In all, about 96,000 compounds went through this assay and about 19,000 (20%) were called active.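 How the source made its calls: active means blocking of liver enzyme CYP2C9 beyond about 50% at 5 µM (limit read from the data); inactive means the rest.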 A selection follows.
# Molecular target: Cytochrome P450 2C9 (Homo sapiens) (UniProt P11712)
# Test: blockers of cytochrome P450 2C9 activity – biochemical, luminescence, ADME assay, primary screen (AID 777)
# Conditions: CYP2C9 Supersomes, luciferin-H conversion, at 5 µM, stronger effect = higher value
# Sequence of Cytochrome P450 2C9 (Homo sapiens) (P11712 whole entry, looked up): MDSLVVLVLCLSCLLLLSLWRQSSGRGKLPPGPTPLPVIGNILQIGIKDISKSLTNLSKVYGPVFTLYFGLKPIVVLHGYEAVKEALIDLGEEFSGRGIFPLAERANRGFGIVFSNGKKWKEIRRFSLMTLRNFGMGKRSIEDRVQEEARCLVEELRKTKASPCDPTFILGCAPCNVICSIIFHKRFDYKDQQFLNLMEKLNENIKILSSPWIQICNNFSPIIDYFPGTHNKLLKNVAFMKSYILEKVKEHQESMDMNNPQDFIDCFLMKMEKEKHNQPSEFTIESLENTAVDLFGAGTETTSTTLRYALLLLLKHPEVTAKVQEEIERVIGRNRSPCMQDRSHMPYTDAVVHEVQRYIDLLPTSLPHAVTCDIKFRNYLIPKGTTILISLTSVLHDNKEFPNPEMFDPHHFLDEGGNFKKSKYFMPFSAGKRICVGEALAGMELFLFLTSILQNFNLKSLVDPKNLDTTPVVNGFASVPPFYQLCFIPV
row,SMILES,inhibition
1,Cc1ccc(-n2nc3ccc(NC(=O)/C=C/c4ccco4)cc3n2)cc1C,34.5% (inactive)
2,COC(=O)c1cccc(NC(=O)CSc2nc(C)cc(=O)[nH]2)c1,42.6% (inactive)
3,O=C(COC(=O)c1ccccc1SCC(=O)NC1CCCCC1)NC1CCCCC1,12.1% (inactive)
4,COc1cc(-n2c(C)nc3cc(C(=O)NCc4ccco4)ccc32)cc(OC)c1OC,8.4% (inactive)
5,CC(C)c1nc(N2CCOCC2)c(C#N)c2c1COC(C)(C)C2,61.7% (active)
6,CN(C(=O)CSc1nnnn1-c1ccccc1)C1CCCCC1,36.3% (inactive)
7,O=C(c1cccs1)N1CCN(C(=O)N2CCOCC2)CC1,-2% (inactive)
8,O=C(NC1CCCCC1)c1ccc2c(=O)n(CC3CCCO3)c(=O)[nH]c2c1 (stereo not drawn),-2.1% (inactive)
9,CC1(C)C/C(=C(/C#N)C(N)=O)CCO1,-18.3% (inactive)
10,COC(=O)C1CCN(CC(N)=O)CC1,-11.4% (inactive)
11,CC(=O)c1ccc(OCCN2CCOCC2)cc1,9.9% (inactive)
12,Cn1c(NN)nc2sc3c(c2c1=O)CCC3,68.1% (active)
13,CC1CCCCN1CC(=O)NCc1ccc2c(c1)OCO2 (stereo not drawn),-6.6% (inactive)
14,O=C(Nc1ccc(F)c(Cl)c1)C1CCN(S(=O)(=O)c2cccnc2)CC1,9.3% (inactive)
15,O=C(Nc1ccon1)c1sc2ccccc2c1Cl,-23.1% (inactive)
16,CCCNc1ncnc2sc(C)c(C)c12,8.4% (inactive)
17,CCCCNC(=O)C(=O)c1ccccc1NC(C)=O,15.4% (inactive)
18,Cc1nc2nc3c(cn2n1)C(=O)CC(c1ccccc1)C3 (stereo not drawn),65.6% (active)
19,CCCNC(=O)NCc1ccc(N2CCCC2=O)cc1,17.2% (inactive)
20,CCCC(=O)N1CCc2[nH]c3ccccc3c2C1,8.3% (inactive)
21,COc1ccc(CN(Cc2ccco2)S(=O)(=O)c2ccc(S(=O)(=O)N3CCCC3)cc2)cc1,39.9% (inactive)

row,SMILES,inhibition
1,Cc1ccc(-c2noc(CSc3nnc(-c4ccccc4)n3C)n2)cc1,88.3% (active)
2,Cc1ccc(S/C(=N\S(=O)(=O)c2ccc(Cl)cc2)c2ccccc2)cc1,48.7% (inactive)
3,C[C@H](NC(=O)NCCc1ccccc1)C(=O)O,2.2% (inactive)
4,O=c1c2ccccc2oc2nc(C3CCCCC3)n(Cc3ccco3)c(=O)c12,20.1% (inactive)
5,CCC(=O)Nc1ccc2c(c1)nc(CCN1CCN(C)CC1)n2C,0.1% (inactive)
6,Cc1cc(C(F)(F)F)n2ncc(-c3ccccc3)c2n1,0.4% (inactive)
7,CC1CCCN(C(C(=O)Nc2ccc(C(C)C)cc2)c2ccc3c(c2)OCO3)C1 (stereo not drawn),16.7% (inactive)
8,Cc1nn(Cc2ccc(Cl)c(Cl)c2)c(C)c1NC(=O)c1cc(C2CC2)on1,96.7% (active)
9,Cc1cccc(Cn2c(SCCO)nc3c2c(=O)n(C)c(=O)n3C)c1,54% (active)
10,Cc1nc2c(-c3ccc(F)cc3)c(C)nn2c(C)c1CCC(=O)NCc1ccco1,24.9% (inactive)
11,CC(=O)Nc1ccccc1OC(=O)N1CCOCC1,-0.1% (inactive)
12,CN(C(=O)c1ccccn1)c1nnc(-c2ccccn2)s1,2.1% (inactive)
13,Cc1cc(N)n2nc(-c3ccc(C(C)(C)C)cc3)cc2n1,38.3% (inactive)
14,Cc1nc2c(-c3ccccc3)c(C)[nH]n2c(=O)c1Cl,43.9% (inactive)
15,CC1CCN(C(NC(=O)c2ccco2)C(=O)c2ccccc2)CC1 (stereo not drawn),71.6% (active)
16,O=S(=O)(Cc1cc(Sc2ccccc2)nc(-c2ccccc2)n1)c1ccccc1,52.5% (active)
17,Cc1ccc(-n2nc(N)c3c(=O)oc(N(C)C)nc32)cc1,11.3% (inactive)
18,Cc1cccc(N=C2NC(=O)CS2)c1C,21.1% (inactive)
19,CCC(=O)NC(=Nc1nc2ccccc2s1)NC(=O)CC,-88.9% (inactive)
20,Cn1c(=O)c2[nH]c(NCC3CCCO3)nc2n(-c2ccccc2)c1=O (stereo not drawn),10.1% (inactive)
21,COc1ccc(C2CC(c3ccccc3)Nc3ncnn32)cc1 (stereo not drawn),23.9% (inactive)

row,SMILES,inhibition
1,O=C(OCC(=O)N1CCN(C(=O)c2ccco2)CC1)c1ccccc1Cc1ccccc1,31.9% (inactive)
2,O=C(NC1CCCCC1)C1CCCN(S(=O)(=O)c2cccs2)C1 (stereo not drawn),68.3% (active)
3,COc1ccc(Cl)cc1S(=O)(=O)Nc1cccc(C(=O)O)c1,14.1% (inactive)
4,COc1ccc(-c2nc(CCNC(=O)c3ccc(Br)o3)cs2)cc1,62.2% (active)
5,Cc1ccnc(N2CCC(C(=O)NC3CCCCCC3)CC2)n1,-45.1% (inactive)
6,Cc1nc2ccc(NC(=O)C(F)(F)F)cc2o1,4.8% (inactive)
7,CCOC(=O)NC(C(F)(F)F)(C(F)(F)F)P(=O)(c1ccccc1)c1ccccc1,-2.2% (inactive)
8,CC1=CC(=O)C=CC1(C)C(Cl)(Cl)Cl (stereo not drawn),-5.7% (inactive)
9,CCOC(=O)c1cnc(-c2ccccc2)nc1Oc1ccc(C)cc1,65.7% (active)
10,NC(=O)N1CCCC1C(=O)Nc1ccc(Cl)c(Cl)c1 (stereo not drawn),14.9% (inactive)
11,CCOC(=O)Nc1ccc(NC(=O)OCC)cc1,-16.2% (inactive)
12,CCCCNC(=O)CSc1nccn1Cc1ccccc1,23% (inactive)
13,O=C(Nc1ccc2c(c1)nc1n2CCCCC1)c1cc(S(=O)(=O)N2CCOCC2)ccc1Cl,43.5% (inactive)
14,Cn1c(Cn2nnc3ccccc32)nnc1SCC(=O)c1ccccc1F,28.6% (inactive)
15,CCOC(=O)c1sc(=S)n(-c2cccc(OC)c2)c1N,-20.4% (inactive)
16,COCCOC(=O)C1=C(C)NC(=O)NC1c1ccc(Cl)cc1 (stereo not drawn),-3% (inactive)
17,CCC(=O)Oc1cccc(C(=O)Nc2ccc(-c3nnc(-c4ccco4)o3)cc2)c1,53.3% (active)
18,Cc1cc(Cl)ccc1N1C(=O)CC(SCCC(=O)O)C1=O (stereo not drawn),35.2% (inactive)
19,CCOC(=O)C1CCc2nc3ccccc3c(=O)n21 (stereo not drawn),3.3% (inactive)
20,Cc1ccc(N2C(=O)S/C(=C/c3cn(C)c4ccccc34)C2=O)cc1,-33.6% (inactive)
21,COCCn1nnnc1C(c1ccccc1Cl)N1CCN(c2ccccc2OC)CC1 (stereo not drawn),39.5% (inactive)
